From PubChem BioAssay come the findings set out here.

The structures appear in SMILES notation. The source made the active and inactive calls.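 The calls were made as follows, unless noted: active = fluorescence ratio normalized to control raised more than 50% in primary screen plus both repeat runs; inactive = the rest.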

The first assay deals with TRPC4 beta (transient receptor potential cation channel C4), mouse. The assay is described as follows: TRPC4 cation channel opening, retest – cell-based, Fluo4 calcium, HEK293 TRPC4beta/mu-opioid, duplicates, 10 µM, confirmation (AID 2426).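 As to activation: percent rise of integrated ratio over buffer wells lacking compound which define 0%.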 The note with it: Fluo4 calcium fluorescence, at 10 µM; stronger effect = higher value.
In the case of `Fc1ccc(-c2nnc(CN3CCN(c4ncc(C(F)(F)F)cc4Cl)CC3)o2)cc1`, the activation was 120% (active).

In the case of `CCN1CCN(c2ccc(S(=O)(=O)N3CCCCC3)cc2NC(=O)COc2ccccc2)CC1`, the activation was 157% (active).

Turning to `CC1CC(C)CN(CCCNC(=O)c2nn(C)c3c2CS(=O)(=O)c2ccccc2-3)C1` (stereo not drawn), the activation is 112% (active).

Take `Cc1ccc(/C=N\NC(=O)C2COc3cc4ccccc4cc3O2)o1` (stereo not drawn): the activation is 102% (active).

`Cc1cccc(C)c1OCC(O)CN` (stereo not drawn): the activation is 90% (active).

With `CCn1cc(CN2CCCC(C(=O)Nc3ccc(-c4nc5ccccc5[nH]4)cc3)C2)c(C)n1` (stereo not drawn), the activation is 169% (active).

In the case of `CC(C)(C)c1cc(Cl)ccc1OCCn1ccnc1`, the activation is 57% (active).

On to `CC(C)c1ccc(NC(=S)N(C)CCc2ccccn2)cc1`, for which the outcome was inactive.

`CCCC(=O)NC(C)C(c1cccs1)N1CCN(c2ccccc2)CC1` (stereo not drawn): the result was inactive.

Turning to `Cc1ccc2oc(=O)c3cnn(CC(=O)NC4CCN(Cc5ccccc5)CC4)c3c2c1`, the activation is 68% (active).

For the compound `O=C(CCc1ccccc1)NNC(=S)NC(=O)c1ccc(Cl)cc1`, the activation was 170% (active).

Turning to `C=CCn1c(CCNC(=O)c2ccco2)nc2ccccc21`, the activation was 165% (active).

Take `Cc1sc2nc(CSc3ccccc3)nc(NCCN(C)C)c2c1C`: the activation is 173% (active).

As to `O=C(CNS(=O)(=O)c1ccc2ccccc2c1)NCCc1ccccn1`, the activation was 110% (active).

For `COc1ccc(-c2cc(C#N)nc(N3CCNCC3)n2)cc1`, the activation is 176% (active).

With `Cc1ccc(C)c(OCCCCn2ccnc2)c1`, the activation is 111% (active).

Consider `CCCN(CCC)CCNC(=S)Nc1ccc2nc3n(c(=O)c2c1)CCCCC3`, for which the result was inactive.

With `Cc1cccc(NC(=S)NCC(c2cccnc2)N(C)C)c1` (stereo not drawn), the activation is 87% (active).

Turning to `COc1ccc(/C=C/CN2CCCC(C(=O)c3ccc(OC)c(F)c3)C2)cc1` (stereo not drawn), the outcome was inactive.

Consider `Cc1sc2ncnc(NC3CCN(Cc4ccccc4)CC3)c2c1C`, for which the activation was 240% (active).

Take `CCCCN(CC)CCNC(=O)c1cc2c(C)nc3ccccc3c2o1`: the activation was 128% (active).

For the compound `O=C(NCCc1ccccn1)c1ccc(OC2CCN(CCc3ccccc3)CC2)cc1`, the activation was 76% (active).

On to `Cc1ccccc1NC(=S)NCCc1ccccn1`, for which the activation is 143% (active).

Take `NCCCn1c(C(=O)c2cc(Cl)c(N)c(Cl)c2)c2ccccc2[n+]1[O-]`: the activation was 179% (active).

For the compound `COc1ccc(-c2nn(-c3ccccc3)cc2CNCc2cccnc2)c(F)c1`, the activation is 224% (active).

Turning to `Cc1onc(-c2ccccc2)c1C(=O)NC(=S)NNC(=O)c1ccco1`, the activation is 142% (active).

Take `COc1ccc(C(CNC(=O)c2ccc(S(=O)(=O)N(C)C)cc2)N(C)C)cc1` (stereo not drawn): the activation was 296% (active).

With `CCN1C(=O)c2cccc3c(S(=O)(=O)Nc4ccccc4OC)ccc1c23`, the result was inactive.

Consider `CCOC(=O)C1CCCN(C(c2ccccn2)c2c(C)[nH]c3ccccc23)C1` (stereo not drawn), for which the activation is 208% (active).

As to `COC(=O)c1ccccc1N=Nc1c(N)[nH][nH]c1=O`, the activation is 87% (active).

Turning to `COc1ccc(C(CNCC(=O)Nc2ccccc2F)N(C)C)cc1` (stereo not drawn), the result was inactive.

Consider `CCOC(=O)C1(CCOc2ccccc2)CCN(Cc2cnc(C)s2)CC1`, for which the activation was 66% (active).

For the compound `O=C(c1sc2ccccc2c1Cl)N(Cc1ccco1)C1CCS(=O)(=O)C1` (stereo not drawn), the activation was 198% (active).

On to `CCCCN(C)CCCNC(=O)CN1N=C(c2ccc(Cl)cc2)CCC1=O`, for which the outcome was inactive.

`CN(C)CCCN(C(=O)c1ccc(C(=O)c2ccccc2)cc1)c1nc2ccc(F)cc2s1`: the activation was 83% (active).

`CN(CCc1nc2ccc(Cl)cc2[nH]1)Cc1nc(CC2CC2)no1`: the activation was 115% (active).

On to `Fc1ccc(C(c2nnnn2Cc2cccs2)N2CCN(C3CCCCC3)CC2)cc1` (stereo not drawn), for which the activation was 251% (active).

As for `COc1ccc(C2Nc3ccccc3C(=O)N2Cc2ccco2)cc1COc1ccc(NC(C)=O)cc1` (stereo not drawn), the outcome was inactive.

Turning to `O=C(NCCCN1CCN(CCCNC(=O)c2ccc3c(c2)OCO3)CC1)c1ccc2c(c1)OCO2`, the activation is 112% (active).

A further assay deals with transient receptor potential cation channel C4 beta (TRPC4), mouse. Briefly: TRPC4 cation channel opening, second retest – cell-based, second round, Fluo4, HEK293 TRPC4beta/mu-opioid, 1 µM, confirmation (AID 2461;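 active = primary screen active and over 50% activation in each of two duplicate runs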;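 as to activation: 0% = wells without test compound as baseline of integrated fluorescence ratio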). Conditions: Fluo4 calcium fluorescence, at 1 µM; stronger effect = higher value.
Regarding `Fc1ccc(-c2nnc(CN3CCN(c4ncc(C(F)(F)F)cc4Cl)CC3)o2)cc1`, the outcome was inactive.

For `CCN1CCN(c2ccc(S(=O)(=O)N3CCCCC3)cc2NC(=O)COc2ccccc2)CC1`, the result was inactive.

`CC1CC(C)CN(CCCNC(=O)c2nn(C)c3c2CS(=O)(=O)c2ccccc2-3)C1` (stereo not drawn): the activation was 72% (active).

Take `Cc1ccc(/C=N\NC(=O)C2COc3cc4ccccc4cc3O2)o1` (stereo not drawn): the result was inactive.

With `Cc1cccc(C)c1OCC(O)CN` (stereo not drawn), the outcome was inactive.

For `CCn1cc(CN2CCCC(C(=O)Nc3ccc(-c4nc5ccccc5[nH]4)cc3)C2)c(C)n1` (stereo not drawn), the activation is 116% (active).

For `CC(C)(C)c1cc(Cl)ccc1OCCn1ccnc1`, the outcome was inactive.

As to `CC(C)c1ccc(NC(=S)N(C)CCc2ccccn2)cc1`, the result was inactive.

Turning to `CCCC(=O)NC(C)C(c1cccs1)N1CCN(c2ccccc2)CC1` (stereo not drawn), the result was inactive.

`Cc1ccc2oc(=O)c3cnn(CC(=O)NC4CCN(Cc5ccccc5)CC4)c3c2c1`: the outcome was inactive.

As to `O=C(CCc1ccccc1)NNC(=S)NC(=O)c1ccc(Cl)cc1`, the outcome was inactive.

On to `C=CCn1c(CCNC(=O)c2ccco2)nc2ccccc21`, for which the activation was 70% (active).

With `Cc1sc2nc(CSc3ccccc3)nc(NCCN(C)C)c2c1C`, the result was inactive.

As for `O=C(CNS(=O)(=O)c1ccc2ccccc2c1)NCCc1ccccn1`, the result was inactive.

`COc1ccc(-c2cc(C#N)nc(N3CCNCC3)n2)cc1`: the result was inactive.

Take `Cc1ccc(C)c(OCCCCn2ccnc2)c1`: the outcome was inactive.

`CCCN(CCC)CCNC(=S)Nc1ccc2nc3n(c(=O)c2c1)CCCCC3`: the outcome was inactive.

Consider `Cc1cccc(NC(=S)NCC(c2cccnc2)N(C)C)c1` (stereo not drawn), for which the activation is 115% (active).

For the compound `COc1ccc(/C=C/CN2CCCC(C(=O)c3ccc(OC)c(F)c3)C2)cc1` (stereo not drawn), the outcome was inactive.

In the case of `Cc1sc2ncnc(NC3CCN(Cc4ccccc4)CC3)c2c1C`, the activation was 199% (active).

`CCCCN(CC)CCNC(=O)c1cc2c(C)nc3ccccc3c2o1`: the result was inactive.

For `O=C(NCCc1ccccn1)c1ccc(OC2CCN(CCc3ccccc3)CC2)cc1`, the outcome was inactive.

Regarding `Cc1ccccc1NC(=S)NCCc1ccccn1`, the outcome was inactive.

As for `NCCCn1c(C(=O)c2cc(Cl)c(N)c(Cl)c2)c2ccccc2[n+]1[O-]`, the activation is 103% (active).

Regarding `COc1ccc(-c2nn(-c3ccccc3)cc2CNCc2cccnc2)c(F)c1`, the outcome was inactive.

On to `Cc1onc(-c2ccccc2)c1C(=O)NC(=S)NNC(=O)c1ccco1`, for which the result was inactive.

`COc1ccc(C(CNC(=O)c2ccc(S(=O)(=O)N(C)C)cc2)N(C)C)cc1` (stereo not drawn): the activation is 179% (active).

As for `CCN1C(=O)c2cccc3c(S(=O)(=O)Nc4ccccc4OC)ccc1c23`, the result was inactive.

For `CCOC(=O)C1CCCN(C(c2ccccn2)c2c(C)[nH]c3ccccc23)C1` (stereo not drawn), the outcome was inactive.

On to `COC(=O)c1ccccc1N=Nc1c(N)[nH][nH]c1=O`, for which the result was inactive.

On to `COc1ccc(C(CNCC(=O)Nc2ccccc2F)N(C)C)cc1` (stereo not drawn), for which the activation was 105% (active).

Take `CCOC(=O)C1(CCOc2ccccc2)CCN(Cc2cnc(C)s2)CC1`: the result was inactive.

As to `O=C(c1sc2ccccc2c1Cl)N(Cc1ccco1)C1CCS(=O)(=O)C1` (stereo not drawn), the outcome was inactive.

As for `CCCCN(C)CCCNC(=O)CN1N=C(c2ccc(Cl)cc2)CCC1=O`, the result was inactive.

Take `CN(C)CCCN(C(=O)c1ccc(C(=O)c2ccccc2)cc1)c1nc2ccc(F)cc2s1`: the outcome was inactive.

As for `CN(CCc1nc2ccc(Cl)cc2[nH]1)Cc1nc(CC2CC2)no1`, the outcome was inactive.

Consider `Fc1ccc(C(c2nnnn2Cc2cccs2)N2CCN(C3CCCCC3)CC2)cc1` (stereo not drawn), for which the activation is 67% (active).

`COc1ccc(C2Nc3ccccc3C(=O)N2Cc2ccco2)cc1COc1ccc(NC(C)=O)cc1` (stereo not drawn): the outcome was inactive.

Turning to `O=C(NCCCN1CCN(CCCNC(=O)c2ccc3c(c2)OCO3)CC1)c1ccc2c(c1)OCO2`, the activation is 76% (active).
